The text below walks through data of PubChem BioAssay.

Calls of active or inactive are those of the source.

Assay [1] in a line: small molecules captured by biotinylated probe aFSTL3 – biochemical, small-molecule microarray, fluorescence 635/667, stem cell growth factor project, primary screen (AID 1064).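 Further: measures binding of the biotinylated anti-FSTL3 antibody to printed compounds.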 The note with it: higher = more signal.
A short description of assay [2]: binders from COS7 lysate, DM2A8 probe, primary screen, torsin A project, cell lysate, small-molecule microarray, fluorescence 635/667 (AID 1065). The following applies: higher = more signal, COS7 lysate expressing mutant human TOR1A.
Assay [3] is described as follows: small molecules captured by biotinylated probe aFGF2 – biochemical, small-molecule microarray, fluorescence 635/667, stem cell growth factor project, primary screen (AID 1067).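 Further: measures binding of biotinylated aFGF2 protein to printed compounds on slides; z-score merges feature fluorescence and signal-to-noise across triplicate slides.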 The following applies: higher = more signal.
Assay [4] is described as follows: small molecules captured by biotinylated probe aFGF10 – biochemical, small-molecule microarray, fluorescence 635/667, stem cell growth factor project, primary screen (AID 1071).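 Further: score merges 667 nm spot intensity and signal to noise from triplicate slides.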 The note with it: higher = more signal.
Assay [5] has as its target Neurogenic locus notch homolog protein 2 (Homo sapiens) (UniProt Q04721). The assay is described as follows: small molecules binding Notch2 protein – biochemical, small-molecule microarray, 635 nm fluorescence, stem cell growth factors, primary screen (AID 1073). The note with it: higher = more signal.
The target in assay [6] is Pro-neuregulin-1, membrane-bound isoform (Homo sapiens) (UniProt Q02297). The assay can be described thus: small molecules binding neuregulin-1 protein – biochemical, small-molecule microarray, fluorescence 635/667, psychiatric disease protein project, primary screen (AID 1075).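 Further: score combines 667 nm spot fluorescence with signal to noise.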 The note with it: NRG1 binding, 635 nm fluorescence, higher = more signal.
Chain of Pro-neuregulin-1, membrane-bound isoform (Homo sapiens) (Q02297 whole entry, looked up, the tested form may be a part, canonical isoform): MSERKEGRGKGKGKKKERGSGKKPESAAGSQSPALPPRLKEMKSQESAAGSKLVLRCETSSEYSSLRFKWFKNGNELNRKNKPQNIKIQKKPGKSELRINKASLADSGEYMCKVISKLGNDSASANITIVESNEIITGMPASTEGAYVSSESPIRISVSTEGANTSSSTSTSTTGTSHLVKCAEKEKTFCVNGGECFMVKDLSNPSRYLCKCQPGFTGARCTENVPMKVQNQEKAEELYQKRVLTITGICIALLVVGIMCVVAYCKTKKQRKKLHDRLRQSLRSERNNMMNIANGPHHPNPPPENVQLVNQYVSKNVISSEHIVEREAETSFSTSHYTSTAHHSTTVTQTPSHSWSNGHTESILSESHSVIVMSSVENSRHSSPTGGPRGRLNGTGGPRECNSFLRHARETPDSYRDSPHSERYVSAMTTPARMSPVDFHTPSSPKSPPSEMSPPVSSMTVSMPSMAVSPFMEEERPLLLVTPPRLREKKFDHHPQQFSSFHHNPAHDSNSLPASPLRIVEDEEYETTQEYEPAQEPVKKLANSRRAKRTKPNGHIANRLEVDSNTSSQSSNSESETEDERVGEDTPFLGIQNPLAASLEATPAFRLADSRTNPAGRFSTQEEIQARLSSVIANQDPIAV
Assay [7] has as its system Neuregulin-1 EGF-like domain. The assay can be described thus: small molecules binding NRG1 EGF domain – biochemical, small-molecule microarray, 635 nm fluorescence, primary screen (AID 1081).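 Further: binding of the protein to compounds printed on small-molecule microarray slides.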 The note with it: higher = more signal.
Assay [8] can be described thus: FRG1 expression reporter modulators in myotubes – cell-based, C2C12 myotubes, firefly/Renilla luciferase, luminescence, FRG1 inhibition for FSHD, primary screen (AID 1084). The following applies: FRG1 promoter luciferase, higher = more signal, called active from +8 up or from −8 down.
The nature of assay [9]: small molecules captured by biotinylated probe aFST – biochemical, small-molecule microarray, fluorescence 635/667, stem cell growth factor project, primary screen (AID 1086).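 Further: score merges 667 nm fluorescence with signal-to-noise of each printed compound spot.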 The following applies: higher = more signal.
Assay [10] can be described thus: binders of probe aHhip on microarray, primary screen, stem cell growth factor project, biochemical, small-molecule microarray, fluorescence 635/667 (AID 1087).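 Further: score merges spot fluorescence at 667nm with spot signal to noise ratio.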 The following applies: higher = more signal.
Assay [11] relates to PRMT1 (protein arginine N-methyltransferase 1). The assay can be described thus: small molecules binding arginine methyltransferase PRMT1 – biochemical, small-molecule microarray, 635 nm fluorescence, primary screen (AID 1088).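 Further: binding of Prmt1 protein to compounds spotted on small-molecule microarray slides.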 The following applies: higher = more signal.
The nature of assay [12]: growth effects on S. cerevisiae YJM789 – YJM789 clinical isolate, OD600, 24 h, basal, primary screen (AID 1089).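 Further: growth of clinical yeast isolate S. cerevisiae YJM 789 seeded 1000 cells per well; test concentration not given here.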 The note with it: higher = more signal, called active from +8 up or from −8 down.
A short description of assay [13]: S. pombe growth modifiers, basal conditions – strain 972, OD600, 24 h, no modulator, primary screen (AID 1090).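 Further: basal condition with compound alone and no growth modifier present; test concentration not given here.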 The following applies: S. pombe 972 growth, higher = more signal, called active from +8 up or from −8 down.
Assay [14] is described as follows: budding yeast growth modifiers under rapamycin – strain BY4716, OD600, 96 h, primary screen (AID 1091). Further: test concentration not given here. The following applies: S. cerevisiae BY4716 + rapamycin, higher = more signal, called active from +8 up or from −8 down.
Assay [15] deals with Torsin-1A-interacting protein 2 (Homo sapiens) (UniProt Q8NFQ8). The assay is described as follows: small molecules binding lysate-expressed LULL1 – cell lysate, human LULL1 lysate, 635/667 nm fluorescence, primary screen (AID 1092).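 Further: probe is lysate of COS7 cells overexpressing human LULL1; score merges per-feature 667 nm fluorescence with signal-to-noise.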 The note with it: small-molecule microarray, hLULL1 lysate binding, 635 nm fluorescence; higher = more signal.
Chain of Torsin-1A-interacting protein 2 (Homo sapiens) (Q8NFQ8 whole entry, looked up): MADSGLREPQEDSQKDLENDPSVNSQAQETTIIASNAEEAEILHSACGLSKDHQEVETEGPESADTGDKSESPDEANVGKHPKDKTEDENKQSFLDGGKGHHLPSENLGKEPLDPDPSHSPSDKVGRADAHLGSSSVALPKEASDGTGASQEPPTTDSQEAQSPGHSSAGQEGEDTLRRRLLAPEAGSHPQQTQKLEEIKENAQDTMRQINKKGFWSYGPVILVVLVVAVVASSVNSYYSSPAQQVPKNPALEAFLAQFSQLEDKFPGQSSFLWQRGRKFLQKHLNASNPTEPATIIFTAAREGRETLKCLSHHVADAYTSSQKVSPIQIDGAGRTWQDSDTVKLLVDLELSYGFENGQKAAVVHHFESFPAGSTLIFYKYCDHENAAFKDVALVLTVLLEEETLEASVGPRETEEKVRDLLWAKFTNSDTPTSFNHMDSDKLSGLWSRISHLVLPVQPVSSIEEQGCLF
A short description of assay [16]: optical density change of DRC41 E. coli – strain DRC41, OD650, 24 h, E. coli filamentation project, primary screen (AID 1093).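 Further: MC1000 strain lacking acrAB efflux and sulA so SOS filamentation is blocked; test concentration not given here.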 The note with it: E. coli DRC41 growth, higher = more signal, called active from +8 up or from −8 down.
Assay [17] is described as follows: probe aLefty2 binding to arrayed compounds – biochemical, biotinylated probe, 635/667 nm fluorescence, primary screen (AID 1094).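 Further: score merges spot fluorescence near 667 nm with spot signal-to-noise ratio.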 The note with it: small-molecule microarray, higher = more signal.
Assay [18] deals with Noggin (protein binding on small-molecule microarray). The assay is described as follows: small molecules binding Noggin protein – biochemical, 635/667 nm fluorescence, primary screen (AID 1095).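 Further: score merges 667 nm feature fluorescence with signal to noise over triplicate slides.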 The following applies: 635 nm fluorescence, higher = more signal.
Assay [19] addresses Neurogenic locus notch homolog protein 3 (Homo sapiens) (UniProt Q9UM47). The assay can be described thus: small molecules binding NOTCH3 protein – biochemical, 635/667 nm fluorescence, primary screen (AID 1096). The note with it: small-molecule microarray, 635 nm fluorescence, higher = more signal.
The nature of assay [20]: probe aEGFR binding to arrayed compounds – biochemical, biotinylated probe, 635/667 nm fluorescence, primary screen (AID 1097).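 Further: probe is a biotinylated anti-EGFR antibody binding compounds printed on slides; score combines fluorescence near 667 nm and signal to noise of each spot.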 The note with it: small-molecule microarray, higher = more signal.

Chain of Neurogenic locus notch homolog protein 2 (Homo sapiens) (Q04721 whole entry, looked up, canonical isoform): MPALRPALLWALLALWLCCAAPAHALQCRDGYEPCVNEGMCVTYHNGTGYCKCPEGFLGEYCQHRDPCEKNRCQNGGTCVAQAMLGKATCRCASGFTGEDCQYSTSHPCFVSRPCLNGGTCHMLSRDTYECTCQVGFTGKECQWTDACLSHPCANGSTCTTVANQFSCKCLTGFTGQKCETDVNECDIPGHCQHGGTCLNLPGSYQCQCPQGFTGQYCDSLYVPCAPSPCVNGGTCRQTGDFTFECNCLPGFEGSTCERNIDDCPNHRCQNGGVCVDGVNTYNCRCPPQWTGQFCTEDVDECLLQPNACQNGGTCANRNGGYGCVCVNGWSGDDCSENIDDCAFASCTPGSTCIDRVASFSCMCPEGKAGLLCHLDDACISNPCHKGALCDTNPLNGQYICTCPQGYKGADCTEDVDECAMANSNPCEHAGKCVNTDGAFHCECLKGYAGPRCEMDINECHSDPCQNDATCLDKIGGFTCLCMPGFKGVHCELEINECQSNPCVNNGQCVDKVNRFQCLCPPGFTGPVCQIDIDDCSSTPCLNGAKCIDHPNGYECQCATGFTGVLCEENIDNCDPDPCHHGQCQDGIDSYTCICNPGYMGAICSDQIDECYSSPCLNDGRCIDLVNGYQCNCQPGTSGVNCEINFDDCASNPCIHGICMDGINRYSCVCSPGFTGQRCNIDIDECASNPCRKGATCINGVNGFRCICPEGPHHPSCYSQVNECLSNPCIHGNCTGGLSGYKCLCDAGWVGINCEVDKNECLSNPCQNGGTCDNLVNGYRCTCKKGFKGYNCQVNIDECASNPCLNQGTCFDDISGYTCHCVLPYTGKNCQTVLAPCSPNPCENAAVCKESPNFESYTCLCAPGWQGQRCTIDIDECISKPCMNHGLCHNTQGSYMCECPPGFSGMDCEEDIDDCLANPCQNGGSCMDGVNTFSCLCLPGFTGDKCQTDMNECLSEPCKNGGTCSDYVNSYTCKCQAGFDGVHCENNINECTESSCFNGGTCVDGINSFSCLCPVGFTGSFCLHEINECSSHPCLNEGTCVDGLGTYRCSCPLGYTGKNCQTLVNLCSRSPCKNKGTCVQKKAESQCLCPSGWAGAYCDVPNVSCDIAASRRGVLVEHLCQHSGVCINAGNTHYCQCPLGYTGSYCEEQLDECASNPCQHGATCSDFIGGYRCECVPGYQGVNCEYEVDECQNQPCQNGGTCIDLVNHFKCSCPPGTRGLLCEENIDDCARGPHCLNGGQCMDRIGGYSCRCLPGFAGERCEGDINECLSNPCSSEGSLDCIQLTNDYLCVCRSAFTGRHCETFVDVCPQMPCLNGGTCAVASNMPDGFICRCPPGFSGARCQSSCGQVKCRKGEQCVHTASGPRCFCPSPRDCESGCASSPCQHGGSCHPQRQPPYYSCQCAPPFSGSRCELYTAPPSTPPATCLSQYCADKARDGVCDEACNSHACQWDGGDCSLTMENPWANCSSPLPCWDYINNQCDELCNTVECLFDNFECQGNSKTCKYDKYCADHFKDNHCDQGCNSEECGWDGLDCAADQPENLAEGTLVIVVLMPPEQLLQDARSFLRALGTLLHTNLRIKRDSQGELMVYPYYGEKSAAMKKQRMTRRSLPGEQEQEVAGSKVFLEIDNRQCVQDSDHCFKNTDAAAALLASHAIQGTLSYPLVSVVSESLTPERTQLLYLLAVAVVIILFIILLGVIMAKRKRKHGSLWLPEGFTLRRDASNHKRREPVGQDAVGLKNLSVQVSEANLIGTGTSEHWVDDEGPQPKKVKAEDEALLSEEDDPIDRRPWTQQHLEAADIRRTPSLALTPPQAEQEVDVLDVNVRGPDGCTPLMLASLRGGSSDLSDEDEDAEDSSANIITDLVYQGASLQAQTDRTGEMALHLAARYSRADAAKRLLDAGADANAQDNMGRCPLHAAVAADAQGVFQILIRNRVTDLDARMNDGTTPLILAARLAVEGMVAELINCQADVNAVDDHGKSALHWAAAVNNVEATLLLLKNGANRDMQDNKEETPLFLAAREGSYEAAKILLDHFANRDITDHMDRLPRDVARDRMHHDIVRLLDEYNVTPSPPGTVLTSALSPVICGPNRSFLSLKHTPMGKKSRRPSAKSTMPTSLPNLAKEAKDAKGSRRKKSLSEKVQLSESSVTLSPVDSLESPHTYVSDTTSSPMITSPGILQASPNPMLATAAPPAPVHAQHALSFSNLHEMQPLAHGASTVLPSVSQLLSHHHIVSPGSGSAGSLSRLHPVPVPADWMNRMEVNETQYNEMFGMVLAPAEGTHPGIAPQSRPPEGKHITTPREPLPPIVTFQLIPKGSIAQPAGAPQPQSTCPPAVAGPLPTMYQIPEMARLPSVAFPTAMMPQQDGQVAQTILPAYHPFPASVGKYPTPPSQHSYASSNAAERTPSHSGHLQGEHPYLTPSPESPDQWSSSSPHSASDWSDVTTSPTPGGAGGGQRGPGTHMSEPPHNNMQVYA

For the molecule `O=C(O)[C@@]1(CCS(=O)(=O)c2ccccc2)N=C(c2ccc(OCCCO)cc2)O[C@H]1c1ccccc1`, the composite z-score in assay [1] is 0.132; in [2], -0.0272; in [3] it was 0.0654; in [4] it was -0.029; in assay [5], 0.604; in assay [6] it was 1.62. Also, the composite z-score in assay [7] was 1.06; in assay [9] it was 0.38; in [10], -0.0994; in assay [11] it was 1.07; in [15] it was 3.46; in assay [17], 0.16. Moreover, the composite z-score in [18] is -0.0519; in [19], -0.0296; in [20], -0.144. Besides, the z-score was 2.18 (inactive) in assay [8]; -0.326 (inactive) in assay [12]; -5.25 (inactive) in [13]; -0.934 (inactive) in assay [14]; 0.712 (inactive) in assay [16].

As to `COC(=O)[C@]1(Cc2ccccc2)N=C(c2ccc(OCCCO)cc2)O[C@@H]1c1ccccc1N=[N+]=[N-]`, the composite z-score in [1] is -0.186; in assay [2], 0.179; in [3], -0.0268; in assay [4] it was -0.13; in assay [5], 0.473; in [6] it was 0.314. The composite z-score is 0.764 in assay [7]; 0.551 in assay [9]; 0.0373 in assay [10]; 1.52 in [11]; 1.82 in assay [15]; -0.0389 in assay [17]. For the same molecule, the composite z-score in assay [18] is 1.15; in [19], 0.58; in [20], -0.0987. Also, the z-score was 4.51 (inactive) in assay [8]; -0.701 (inactive) in assay [12]; -1.01 (inactive) in [13]; 24.6 (active) in [14]; -0.604 (inactive) in assay [16].

Consider `C=CC[C@]1(C(=O)N2CCOCC2)N=C(c2ccc(OCCCO)cc2)O[C@H]1c1ccccc1N=[N+]=[N-]`, for which the composite z-score was -0.0247 in assay [1]; 0.572 in assay [2]; 0.102 in assay [3]; 0.642 in assay [4]; 1.24 in [5]; 1.8 in [6]. Further, the composite z-score in assay [7] is 1.25; in [9], 1.2; in [10], 0.0596; in assay [11], 1.54; in [15], 3.45; in assay [17] it was 0.405. The composite z-score is 0.752 in assay [18], 1.11 in [19] and -0.0406 in assay [20]. Moreover, the z-score in assay [8] was -0.322 (inactive); in [12], -0.0233 (inactive); in assay [13], -1.22 (inactive); in assay [14], 0.206 (inactive); in [16] it was 0.734 (inactive).

On to `COC(=O)[C@@]1(Cc2ccccc2)[C@H]2c3cc(C(=O)N(C)C)n(Cc4ccc(OC)c(OC)c4)c3C[C@H]2CN1C(=O)c1ccccc1`, for which the composite z-score was 0.396 in assay [1]; 0.517 in assay [2]; 0.487 in assay [3]; 1.23 in assay [4]; 1.83 in assay [5]; 1.62 in assay [6]. Moreover, the composite z-score in [7] amounted to 1.34; in [9], 1.28; in assay [10] it was 0.66; in assay [11] it was 0.42; in assay [15] it was 3.53; in [17], 0.728. For the same molecule, the composite z-score was determined as 0.0998 in [18], 1.03 in assay [19] and 0.426 in assay [20]. Besides, the z-score in assay [8] is 0.115 (inactive); in [12], -0.257 (inactive); in assay [13] it was 0.836 (inactive); in assay [14] it was 0.534 (inactive); in assay [16], -0.793 (inactive).

`COC(=O)[C@H](Cc1ccccc1)N[C@H](/C=C/C1CC1)[C@@H](O)Cc1ccccc1`: the composite z-score in [1] was 0.128; in assay [2], 0.1; in assay [3], -0.202; in assay [4] it was -0.471; in [5], -0.567; in assay [6], -0.0373. The composite z-score in assay [7] is -0.626; in [9] it was -0.474; in assay [10], -0.132; in assay [11], -0.108; in assay [15], -0.316; in assay [17] it was -0.279. In addition, the composite z-score was 0.195 in assay [18], -0.469 in assay [19] and -0.178 in assay [20]. Further, the z-score in [8] is -1.72 (inactive); in assay [12] it was -1.56 (inactive); in assay [13] it was -5.75 (inactive); in [14], -0.751 (inactive); in [16], 1.04 (inactive).
